Holding throughout (conditions): mRNA level, 48 h; actives raise or lower the signal
Read-out in experiment [1]: JUN Transcription Factor, JUN (gene 3725)
Briefly: LTEA_HepaRG_JUN: Life Technologies and Expression Analysis (LTEA) Assay for JUN Transcription Factor using HepaRG (AID 2283513). The procedure, abridged:
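Differentiated HepaRG cells were exposed to chemicals for 48 h in serum-free induction medium, 8 concentrations from 100 uM in half-log steps, 0.5% DMSO vehicle, in duplicate. JUN mRNA was quantified by TaqMan qRT-PCR, normalized to ACTB, GAPDH, POLR2A.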

Read-out in experiment [2]: Lipase C (LIPC), LIPC (gene 3990)
As to the kind of experiment: LTEA_HepaRG_LIPC: Life Technologies and Expression Analysis (LTEA) Assay for Lipase C (LIPC) using HepaRG (AID 2283514). Put shortly:
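Differentiated human HepaRG cells in serum-free induction medium were exposed in duplicate for 48 h to eight concentrations (top 100 uM, half-log steps, 0.5% DMSO). LIPC mRNA was quantified by TaqMan qRT-PCR, normalized to ACTB, GAPDH and POLR2A, with bidirectional fitting versus DMSO.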

Read-out in experiment [3]: Lipoprotein lipase (LPL), LPL (gene 4023)
Briefly: LTEA_HepaRG_LPL: Life Technologies and Expression Analysis (LTEA) Assay for Lipoprotein lipase (LPL) using HepaRG (AID 2283515). The procedure, abridged:
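Differentiated human HepaRG cells in serum-free induction medium were exposed in duplicate for 48 h to eight half-log concentrations (top 100 uM) in 0.5% DMSO. LPL mRNA was quantified by TaqMan qRT-PCR, normalized to ACTB, GAPDH and POLR2A.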

Read-out in experiment [4]: MicroRNA 122 (MIR122), gene 406906
Briefly: LTEA_HepaRG_MIR122: Life Technologies and Expression Analysis (LTEA) Assay for MicroRNA 122 (MIR122) using HepaRG (AID 2283516). Note: the transcript read is the microRNA miR-122. Put shortly:
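Differentiated human HepaRG cells were exposed 48 h in serum-free induction medium to eight half-log concentrations (top 100 uM, 0.5% DMSO). Transcript level was measured by TaqMan qRT-PCR, normalized to ACTB, GAPDH and POLR2A, and fitted bidirectionally versus DMSO.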

Read-out in experiment [5]: matrix metalloproteinase-10 (MMP10), MMP10 (gene 4319)
As to the kind of experiment: LTEA_HepaRG_MMP10: Life Technologies and Expression Analysis (LTEA) Assay for matrix metalloproteinase-10 (MMP10) using HepaRG (AID 2283517). Put shortly: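 HepaRG, collagen I, ~100,000 cells/well; serum-free induction medium; 48 h exposure, duplicate, 8-pt half-log to 100 uM, 0.5% DMSO. Readout: TaqMan qRT-PCR, normalized to ACTB/GAPDH/POLR2A; bidirectional fit vs DMSO.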

Read-out in a further experiment: MYC, MYC (gene 4609)
Briefly: LTEA_HepaRG_MYC: Life Technologies and Expression Analysis (LTEA) Assay for MYC using HepaRG (AID 2283518). Put shortly:
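Expression changes were scored by TaqMan qRT-PCR with ACTB, GAPDH and POLR2A normalization. Cultures in serum-free induction medium received duplicate 8-point concentration series, highest 100 uM, for 48 h; DMSO (0.5%) served as baseline.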

Read-out in experiment [6]: Paternally Expressed 10 (PEG10), PEG10 (gene 23089)
As to the kind of experiment: LTEA_HepaRG_PEG10: Life Technologies and Expression Analysis (LTEA) Assay for Paternally Expressed 10 (PEG10) using HepaRG (AID 2283520). Put shortly:
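Differentiated HepaRG cells, plated 48 h then switched to serum-free induction medium, were exposed in duplicate for 48 h to eight half-log concentrations topping at 100 uM in 0.5% DMSO. PEG10 mRNA was quantified by TaqMan qRT-PCR, normalised to ACTB, GAPDH and POLR2A.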

Read-out in experiment [7]: Nuclear factor NF-kappa-B p105 subunit (Homo sapiens) (UniProt P19838)
As to the kind of experiment: LTEA_HepaRG_NFKB1: Life Technologies and Expression Analysis (LTEA) Assay for Nuclear Factor Kappa B Subunit 1 (NFKB1) using HepaRG (AID 2283521).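 Note: TaqMan qRT-PCR transcript normalised to ACTB GAPDH and POLR2A housekeeping genes.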 The procedure, abridged: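 Human HepaRG cells receive eight half-log concentrations, highest 100 uM, for 48 h. NFKB1 expression is then quantified by qRT-PCR and analysed for up- or down-regulation relative to 0.5% DMSO vehicle.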

Read-out in experiment [8]: Protein phosphatase 2A (PPP2R4), PTPA (gene 5524)
Briefly: LTEA_HepaRG_PPP2R4: Life Technologies and Expression Analysis (LTEA) Assay for Protein phosphatase 2A (PPP2R4) using HepaRG (AID 2283522). Put shortly: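 Differentiated HepaRG cells in serum-free induction medium were exposed in duplicate for 48 h to eight concentrations, top 100 uM with half-log dilutions, in 0.5% DMSO. PPP2R4 mRNA was quantified by TaqMan qRT-PCR, normalized to ACTB, GAPDH and POLR2A.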

Read-out in experiment [9]: Phosphatase and tensin (PTEN), PTEN (gene 5728)
As to the kind of experiment: LTEA_HepaRG_PTEN: Life Technologies and Expression Analysis (LTEA) Assay for Phosphatase and tensin (PTEN) using HepaRG (AID 2283523). Put shortly: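 Differentiated human HepaRG cells, plated 48 h then switched to serum-free induction medium, were exposed in duplicate for 48 h to eight half-log concentrations up to 100 uM in 0.5% DMSO. PTEN mRNA measured by TaqMan qRT-PCR, normalized to ACTB/GAPDH/POLR2A, bidirectional fit versus DMSO.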

Read-out in experiment [10]: solute carrier (SLC22A1), SLC22A1 (gene 6580)
As to the kind of experiment: LTEA_HepaRG_SLC22A1: Life Technologies and Expression Analysis (LTEA) Assay for solute carrier (SLC22A1) using HepaRG (AID 2283524). Put shortly: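 Human HepaRG cells were plated 48 h, switched to serum-free induction medium, then exposed in duplicate for 48 h to 8-point half-log series from 100 uM in 0.5% DMSO. SLC22A1 mRNA measured by qRT-PCR, normalized to ACTB/GAPDH/POLR2A, fitted bidirectionally versus DMSO.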

Read-out in experiment [11]: Pyruvate Dehydrogenase Kinase 4 (PDK4), PDK4 (gene 5166)
As to the kind of experiment: LTEA_HepaRG_PDK4: Life Technologies and Expression Analysis (LTEA) Assay for Pyruvate Dehydrogenase Kinase 4 (PDK4) using HepaRG (AID 2283525). Put shortly:
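Differentiated human HepaRG cells, pre-cultured 48 h, were exposed in duplicate for 48 h in serum-free induction medium to eight half-log concentrations up to 100 uM in 0.5% DMSO. PDK4 mRNA was quantified by qRT-PCR, normalized to ACTB, GAPDH and POLR2A, bidirectional fitting versus DMSO.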

Read-out in experiment [12]: NAD(P)H dehydrogenase [quinone] 1 (NQO1), NQO1 (gene 1728)
Briefly: LTEA_HepaRG_NQO1: Life Technologies and Expression Analysis (LTEA) Assay for NAD(P)H dehydrogenase [quinone] 1 (NQO1) using HepaRG (AID 2283526). Put shortly:
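Differentiated HepaRG cells, plated 48 h and then switched to serum-free induction medium, were exposed in duplicate for 48 h to 8-point half-log concentrations up to 100 uM in 0.5% DMSO. mRNA measured by qRT-PCR, normalized to ACTB, GAPDH, POLR2A; bidirectional fit versus DMSO.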

Read-out in experiment [13]: Nuclear factor erythroid 2-related factor 2 (Homo sapiens) (UniProt Q16236)
As to the kind of experiment: LTEA_HepaRG_NFE2L2: Life Technologies and Expression Analysis (LTEA) Assay for Nuclear factor erythroid 2-related factor 2 (NFE2L2) Transcription Factor using HepaRG (AID 2283527).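 Note: TaqMan qRT-PCR transcript level normalised to ACTB GAPDH and POLR2A housekeeping genes.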 Put shortly:
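Differentiated human HepaRG cells in serum-free induction medium were exposed for 48 h to eight concentrations (top 100 uM, half-log dilutions, 0.5% DMSO), in duplicate. NFE2L2 mRNA was quantified by TaqMan qRT-PCR, normalized to ACTB, GAPDH and POLR2A, with bidirectional fitting versus DMSO.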

Read-out in experiment [14]: succinate dehydrogenase complex iron sulfur subunit B (SDHB), SDHB (gene 6390)
As to the kind of experiment: LTEA_HepaRG_SDHB: Life Technologies and Expression Analysis (LTEA) Assay for succinate dehydrogenase complex iron sulfur subunit B (SDHB) using HepaRG (AID 2283528). Put shortly:
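A human HepaRG culture in serum-free induction medium received test chemicals for 48 h over an eight-point range capped at 100 uM. SDHB expression change was quantified by qRT-PCR.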

Read-out in experiment [15]: Signal transducer and activator of transcription 3 (Homo sapiens) (UniProt P40763)
As to the kind of experiment: LTEA_HepaRG_STAT3: Life Technologies and Expression Analysis (LTEA) Assay for Signal transducer and activator of transcription (STAT3) using HepaRG (AID 2283529). Put shortly: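 Differentiated human HepaRG cells in serum-free induction medium were exposed in duplicate for 48 h to eight half-log concentrations up to 100 uM in 0.5% DMSO. STAT3 mRNA was quantified by TaqMan qRT-PCR, normalized to ACTB, GAPDH and POLR2A, and fitted bidirectionally against DMSO.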

Read-out in experiment [16]: solute carrier (SLCO1B1), SLCO1B1 (gene 10599)
Briefly: LTEA_HepaRG_SLCO1B1: Life Technologies and Expression Analysis (LTEA) Assay for solute carrier (SLCO1B1) using HepaRG (AID 2283530). The procedure, abridged: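 Human HepaRG cultures treated for 48 h with an eight-concentration half-log series topping at 100 uM; SLCO1B1 measured by qRT-PCR and fitted bidirectionally relative to DMSO.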

Read-out in experiment [17]: Transforming Growth Factor (TGFA), TGFA (gene 7039)
Briefly: LTEA_HepaRG_TGFA: Life Technologies and Expression Analysis (LTEA) Assay for Transforming Growth Factor (TGFA) using HepaRG (AID 2283532). Put shortly: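 Differentiated human HepaRG cells, plated 48 h then switched to serum-free induction medium, were exposed in duplicate for 48 h to 8-point half-log series from 100 uM in 0.5% DMSO. TGFA mRNA measured by qRT-PCR, normalized to ACTB/GAPDH/POLR2A, bidirectional fit versus DMSO.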

Read-out in experiment [18]: sulfotransferase 2A1 (SULT2A1), SULT2A1 (gene 6822)
Briefly: LTEA_HepaRG_SULT2A1: Life Technologies and Expression Analysis (LTEA) Assay for sulfotransferase 2A1 (SULT2A1) using HepaRG (AID 2283531). The procedure, abridged: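 Gene-expression endpoint in a human liver cell line: SULT2A1 mRNA change after 48 h chemical treatment, curves fitted in both directions relative to 0.5% DMSO vehicle. Concentrations spanned eight half-log steps from 100 uM.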

Activity calls are given as the source filed them. Rule for the calls: active = hit-call score of the fitted dose curve at least 0.9, where 1 is the maximum; inactive = score below 0.9.

Experimental findings from PubChem BioAssay (EPA / NIEHS) are described below.

Sequence of Nuclear factor NF-kappa-B p105 subunit (Homo sapiens) (P19838 whole entry, looked up): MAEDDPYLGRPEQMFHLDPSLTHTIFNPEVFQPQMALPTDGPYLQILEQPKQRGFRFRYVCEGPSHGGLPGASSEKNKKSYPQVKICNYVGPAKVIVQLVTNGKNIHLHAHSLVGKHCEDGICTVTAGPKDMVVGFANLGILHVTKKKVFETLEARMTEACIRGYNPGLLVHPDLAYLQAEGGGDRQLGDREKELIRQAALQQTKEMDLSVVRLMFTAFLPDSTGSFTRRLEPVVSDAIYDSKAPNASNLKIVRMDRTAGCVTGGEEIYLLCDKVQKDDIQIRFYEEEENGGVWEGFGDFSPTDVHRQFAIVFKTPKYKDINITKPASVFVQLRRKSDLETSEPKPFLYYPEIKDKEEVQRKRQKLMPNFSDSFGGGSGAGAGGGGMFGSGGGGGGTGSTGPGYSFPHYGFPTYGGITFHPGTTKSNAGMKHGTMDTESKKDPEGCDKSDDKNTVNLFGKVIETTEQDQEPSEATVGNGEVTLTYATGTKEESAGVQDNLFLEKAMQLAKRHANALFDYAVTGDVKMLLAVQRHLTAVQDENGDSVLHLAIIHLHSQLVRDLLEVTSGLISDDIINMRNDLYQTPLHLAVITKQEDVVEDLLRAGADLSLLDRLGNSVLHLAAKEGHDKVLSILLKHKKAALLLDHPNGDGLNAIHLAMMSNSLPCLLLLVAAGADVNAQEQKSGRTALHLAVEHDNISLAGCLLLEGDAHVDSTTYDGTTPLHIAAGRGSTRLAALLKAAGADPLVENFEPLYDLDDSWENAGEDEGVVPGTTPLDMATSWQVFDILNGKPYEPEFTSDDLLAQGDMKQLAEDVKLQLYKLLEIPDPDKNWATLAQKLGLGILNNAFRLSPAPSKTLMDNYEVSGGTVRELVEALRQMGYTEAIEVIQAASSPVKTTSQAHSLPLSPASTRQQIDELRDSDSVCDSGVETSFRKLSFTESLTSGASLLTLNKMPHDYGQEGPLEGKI
Sequence of Signal transducer and activator of transcription 3 (Homo sapiens) (P40763 whole entry, looked up): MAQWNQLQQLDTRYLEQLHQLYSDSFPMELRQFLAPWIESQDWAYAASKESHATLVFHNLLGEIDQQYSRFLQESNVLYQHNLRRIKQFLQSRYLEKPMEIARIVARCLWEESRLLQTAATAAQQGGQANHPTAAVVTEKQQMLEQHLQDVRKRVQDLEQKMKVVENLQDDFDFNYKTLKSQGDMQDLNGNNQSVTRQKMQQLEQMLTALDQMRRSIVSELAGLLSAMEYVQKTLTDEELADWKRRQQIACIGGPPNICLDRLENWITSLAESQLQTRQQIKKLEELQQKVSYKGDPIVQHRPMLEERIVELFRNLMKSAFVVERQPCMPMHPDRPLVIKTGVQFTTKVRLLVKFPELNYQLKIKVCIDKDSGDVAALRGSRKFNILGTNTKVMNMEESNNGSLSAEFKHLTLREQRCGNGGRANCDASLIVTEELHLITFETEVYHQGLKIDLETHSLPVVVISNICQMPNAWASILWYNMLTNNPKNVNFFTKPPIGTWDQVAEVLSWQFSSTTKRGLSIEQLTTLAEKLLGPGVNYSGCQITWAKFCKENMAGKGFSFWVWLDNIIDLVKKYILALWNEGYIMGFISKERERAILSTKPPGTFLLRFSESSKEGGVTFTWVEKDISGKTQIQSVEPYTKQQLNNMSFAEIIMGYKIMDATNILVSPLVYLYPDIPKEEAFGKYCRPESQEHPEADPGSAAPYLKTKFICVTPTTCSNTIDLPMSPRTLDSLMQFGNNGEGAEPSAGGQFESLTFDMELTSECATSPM
Sequence of Nuclear factor erythroid 2-related factor 2 (Homo sapiens) (Q16236 whole entry, looked up): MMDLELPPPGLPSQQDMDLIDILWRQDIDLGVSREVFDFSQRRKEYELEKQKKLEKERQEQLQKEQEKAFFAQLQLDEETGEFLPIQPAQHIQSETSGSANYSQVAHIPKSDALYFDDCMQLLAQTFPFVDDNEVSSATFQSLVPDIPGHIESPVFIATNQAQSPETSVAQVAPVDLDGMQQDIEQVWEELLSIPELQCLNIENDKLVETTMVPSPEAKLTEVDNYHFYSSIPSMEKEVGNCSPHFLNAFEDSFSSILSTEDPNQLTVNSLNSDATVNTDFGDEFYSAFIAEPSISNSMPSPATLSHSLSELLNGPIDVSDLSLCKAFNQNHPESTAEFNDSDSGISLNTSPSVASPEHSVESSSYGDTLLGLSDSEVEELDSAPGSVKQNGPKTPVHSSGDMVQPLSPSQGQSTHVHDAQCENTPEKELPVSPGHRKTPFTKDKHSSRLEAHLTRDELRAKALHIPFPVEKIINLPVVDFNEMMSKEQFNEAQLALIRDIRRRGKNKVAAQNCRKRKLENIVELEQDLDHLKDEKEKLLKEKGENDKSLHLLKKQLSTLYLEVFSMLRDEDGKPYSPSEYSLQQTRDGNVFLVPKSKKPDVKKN

As for `CC(C)CCO`, the outcome in [1] is “inactive”; in experiment [2], “inactive”; in experiment [3], “inactive”; in experiment [4], “inactive”; in experiment [5] it was “inactive”; in the experiment with MYC, MYC (gene 4609) it was “inactive”. Further, the call in [6], in experiment [7], in experiment [8], in experiment [9], in [10] and in experiment [11] was inactive. In addition, the outcome in experiment [12], in experiment [13], in experiment [14], in experiment [15], in experiment [16] and in [17] was inactive.

For the compound `NC(=O)NO`, the outcome in experiment [1] is “inactive”; in experiment [2], “inactive”; in [3], “inactive”; in [4], “inactive”; in [5], “inactive”; with MYC, MYC (gene 4609) it was “inactive”. Moreover, the call in experiment [6], in [7], in experiment [8], in experiment [9], in experiment [10] and in experiment [11] was inactive. In addition, the compound was classed as inactive in [12], in [13], in experiment [14], in experiment [15], in experiment [16] and in experiment [18]. Also, the result in experiment [17] was inactive.

For `CCOC(=O)COc1ccc2c(c1)CC(NCC(O)c1cccc(Cl)c1)CC2` (stereo not given), the outcome in experiment [1] was “inactive”; in experiment [3], “inactive”; in experiment [4] it was “inactive”; in [5], “inactive”; with MYC, MYC (gene 4609), “inactive”; in experiment [6], “inactive”. Besides, the result in experiment [7], in [8], in experiment [9], in experiment [10], in [11] and in [12] was inactive. The compound was classed as inactive in experiment [13], in experiment [14], in experiment [15], in [16] and in experiment [17]. The AC50 – broadly, the midpoint of the concentration-response curve, whichever way the signal moves – in experiment [2] is 45.8 µM (active).
